From PubChem BioAssay
Sampled rows, rich in hits. Any-hit rate of the full collection: about 7.9%.
HT1080 IDH1KD tx – toxicity to HT-1080 IDH1 knockdown cells (counter line); HT-1080 IDH1 knockdown viability, ATP luminescence, 48 h; Potency, µM (highest dose often 46.1 µM), for inactives: at the top dose activity, negative = toxicity, usual class: cytotoxic; 360,000 tested, 2% active;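 further: 0% = DMSO wells and -100% = cell-free medium wells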
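Cytotoxicity counter-line: IDH1KD HT-1080, 48 h, CellTiter-Glo. Curves classed by r2, magnitude and activity.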
SW480 rerep – induces DNA re-replication in SW480 colon adenocarcinoma cells; SW480 DNA re-replication, Hoechst DNA content imaging, 48 h; Potency, µM (top dose mostly 46.1 µM), for the others: at the top dose re-replication activation, most hits filed as activators; 340,000 tested, 1.8% active; further: % of control where 0% means no effect; nearly all actives have a fitted effect of over 55% in size
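SW480 cells exposed to compounds for 48 hr at 37 C, 5% CO2, then Hoechst-stained 40 min. Nuclear DNA content imaged by fluorescence scanning (405 nm excitation, 500-530 nm emission); re-replication scored as increased high-intensity nuclei.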
MCF10A rerep – inducers of DNA re-replication in MCF 10A breast cells. MCF 10A DNA re-replication, Hoechst nuclear intensity, 48 h. Potency, µM (series often up to 46.1 µM), inactives show top-dose activity, positive = re-replication, most hits filed as activators. 350,000 tested, 2.9% active. AID 624296; further: % of control where 0% means no effect; nearly all actives have a fitted effect of over 50% in size
HT1080NT lethal – kills 2HG-producing HT-1080-NT fibrosarcoma cells. 360,000 tested, 1.6% active. Potency, µM (titrated, usually from 46.1 µM), without a hit: at the highest dose activity, negative = less viability, hits mostly cytotoxic. HT-1080-NT fibrosarcoma viability, CellTiter-Glo ATP luminescence, 48 h. AID 686970;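 further: NT is the 2HG producing partner of a matched IDH1 knockdown line; 0% = DMSO-treated cells and -100% = media-only wells without cells; nearly all actives have a fitted effect of over 55% in size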
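A 48-hour cytotoxicity screen used HT-1080-NT cells plated 2 hours before compound delivery. ATP-based CellTiter-Glo luminescence measured viability, normalized to DMSO and no-cell controls.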
KB-3-1 tox – kills parental KB-3-1 adenocarcinoma cells; KB-3-1 viability, CellTiter-Glo ATP luminescence, 72 h; Potency, µM (titrated, usually from 46.1 µM), most hits filed as cytotoxic; 400,000 tested, 1.4% active; further: on the % scale 0 is the no-effect control and ±100 the full control effect; nearly all actives have a fitted effect of over 60% in size
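Cells are dispensed, compounds pinned in, plates held at 37 °C for 72 h, then CellTiter-Glo is added and luminescence read after 10 minutes. Cell line: parental KB-3-1 in phenol-red-free DMEM, 10% FBS.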
KB-V1 MDR tox – KB-V1 MDR subline cytotoxicity; KB-V1 MDR cells viability, CellTiter-Glo, 72 h; Potency, µM (top dose mostly 46.1 µM), hits mostly cytotoxic; 400,000 tested, 3.4% active; further: on the % scale 0 is the no-effect control and ±100 the full control effect; nearly all actives have a fitted effect of over 60% in size
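Potencies derive from concentration-effect curves fitted to normalized luminescence (CellTiter-Glo) of KB-V1 cells treated for 72 h at 37 degrees C in phenol-red-free DMEM containing 10% FBS.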
* = called active by the depositor; i = inactive; ? = inconclusive; . = no result shown; [ ] = another dose, or the depositor's remark. The call rests on the fitted dose curve; in most records, active means well fitted curve in the direction sought with a large enough effect; inconclusive means small, poorly fitted or top-dose-only effect, or another doubt; inactive means no such curve, though single readings can be large; an effect the other way counts as inactive or inconclusive. Potency means the concentration at half of the fitted maximal effect.

SMILES	HT1080 IDH1KD tx	SW480 rerep	MCF10A rerep	HT1080NT lethal	KB-3-1 tox	KB-V1 MDR tox
COc1cc(OC)c(C(=O)Nc2ccc(C(=O)c3ccccc3)cc2)cc1OC	-0.7%	-1.3%	0.6%	1.1%	i	i
COC(=O)N/N=C/c1ccc(-c2ccc(Cl)cc2Cl)o1	-9.6%	-0.2%	-1.1%	-0.5%	i	i
O=C(CCCOc1ccccc1)Nc1ccc(Cl)c(S(=O)(=O)N2CCOCC2)c1	-13.3%	-8.9%	5.9%	-10.6%	?	?
CC1=CC(=O)O[C@@H]1[C@@]1(C)C[C@H]2OC(=O)C[C@H]3[C@@H](C)C(=O)C(O)=C1[C@@]23CO	8.2%	2.9%	25.0%	4.0%	i	i
Cc1c(C(=O)NCc2ccco2)sc2nc(-c3ccccc3)cn12	?	?	?	?	16.4µM*	i
Cn1cccc1C1C=C(c2ccc(C(C)(C)C)cc2)Nc2ncnn21 (stereo unspecified)	-9.9%	?	?	-3.1%	?	16.4µM*
COc1cc(SC)ccc1C(=O)NNC(=O)c1cc(C)oc1C	9.2µM*	-0.4%	?	8.2µM*	?	?
COc1ccc(-c2nnc(NC(=O)c3cc(C)on3)s2)cc1	12.5%	1.8%	11.0%	9.0%	i	i
c1ccc(OCCN2CCN(C(c3ccccc3)c3ccccc3)CC2)cc1	-14.4%	0.651µM*	?	-13.0%	i	i
c1ccc2c(C(c3nnnn3-c3ccc4c(c3)OCCO4)N3CCCCC3)ccnc2c1 (stereo unspecified)	-13.3%	.	.	-18.9%	i	i
Cc1cccc(NC(=O)CN2C(=O)S/C(=C\c3cccn3-c3cccc(C(=O)O)c3)C2=O)c1	-12.2%	6.4%	?	-8.1%	i	i
O=C1Cc2ccccc2Sc2c(OCCN3CCCCC3)cccc21	-4.9%	?	?	-0.7%	i	?
CCN(CC)CCCNC(=O)c1ccc2c(Cl)c3c(nc2c1)CCCC3	29.1µM*	-1.3%	9.0%	23.1µM*	i	?
O=C(NCc1ccco1)c1cccc(N2CCCC2=O)c1	9.0%	-6.7%	1.9%	11.0%	i	i
COC(=O)N/N=C/c1cn(CCCOc2ccccc2)c2ccccc12	?	?	?	-21.3%	?	23.1µM*
CC1CCN(CCOCCOc2ccc(Cl)cc2Br)CC1	?	-7.1%	?	?	i	?
O=c1c2ccccc2nc(/C=C/c2cccc([N+](=O)[O-])c2)n1CCO	-10.1%	-2.9%	-30.7%	-17.2%	i	?
COc1ccccc1N1CCN(c2ccc(-c3ccccc3)nn2)CC1	?	4.11µM*	2.59µM*	2.59µM*	2.06µM*	2.06µM*
Cc1c(C)c2ccc(OCC(=O)NC3CCN(Cc4ccccc4)CC3)c(C)c2oc1=O	11.7%	-8.6%	6.1%	7.7%	i	i
Cc1[nH]c2ccccc2c1N=Nc1ccc(F)cc1	?	-0.1%	-3.9%	20.6µM*	i	i
Oc1ccc(C[C@H]2CN([C@@H](Cc3cccc(O)c3)CN3CCC[C@@H]3CN3C(=S)NC[C@@H]3Cc3ccccc3)C(=S)N2CC2CCCCC2)cc1	23.1µM*	.	.	18.4µM*	?	i
COc1ccc(OC)c(N(CCN2C(=O)c3ccccc3C2=O)C(=O)CCl)c1	16.4µM*	.	.	?	?	?
Fc1ccc(N2CCN(/C=C/c3nnnn3-c3ccccc3)CC2)cc1	-10.4%	1.2%	?	-12.0%	i	i
O=C(COc1cccc2c1CCN(Cc1ccccc1)C2=O)NCc1ccco1	-1.7%	0.2%	-2.0%	-1.1%	i	i
COc1ccc(N=C2S/C(=C\c3cc(C)n(C)c3C)C(=O)N2CC(C)C)cc1	-9.0%	-5.1%	-1.9%	-5.1%	i	2.59µM*
C=CCn1c(SCC(=O)c2cc(C)n(C(C)COC)c2C)nc2sc(C)c(C)c2c1=O (stereo unspecified)	?	?	18.4µM*	-28.1%	i	8.2µM*
COc1ccc(CC(=O)NCc2cccc(CNC(=O)Cc3ccc(OC)c(OC)c3)c2)cc1OC	3.6%	-9.4%	-0.8%	-2.0%	i	i
